# Data taken from PubChem BioAssay (EPA / NIEHS).
# Values joined by “and” are separate entries in the source; they are usually repeats but may differ in a detail not shown here. Equal values may be shown once. Records with an inconclusive call do not appear. Some structures have more than one record in an assay (separate samples or runs), and their calls can disagree. Active and inactive are the calls of the source. How the source made its calls, unless noted: active means hit-call score of the fitted dose curve at least 0.9, where 1 is the maximum; inactive means score below 0.9.
# Columns and labels:
# [1] = molecular target: Transcriptional activator Myb (Homo sapiens) (UniProt P10242); assay: ATG_Myb_CIS: Attagene CIS-FACTORIAL HepG2 Assay for human Myeloblastosis (Myb) Proto-Oncogene Transcription Factor (AID 2282986); conditions: HepG2 Attagene CIS-FACTORIAL Myb reporter transcription; actives raise or lower the signal
# Chain of Transcriptional activator Myb (Homo sapiens) (P10242 whole entry, looked up): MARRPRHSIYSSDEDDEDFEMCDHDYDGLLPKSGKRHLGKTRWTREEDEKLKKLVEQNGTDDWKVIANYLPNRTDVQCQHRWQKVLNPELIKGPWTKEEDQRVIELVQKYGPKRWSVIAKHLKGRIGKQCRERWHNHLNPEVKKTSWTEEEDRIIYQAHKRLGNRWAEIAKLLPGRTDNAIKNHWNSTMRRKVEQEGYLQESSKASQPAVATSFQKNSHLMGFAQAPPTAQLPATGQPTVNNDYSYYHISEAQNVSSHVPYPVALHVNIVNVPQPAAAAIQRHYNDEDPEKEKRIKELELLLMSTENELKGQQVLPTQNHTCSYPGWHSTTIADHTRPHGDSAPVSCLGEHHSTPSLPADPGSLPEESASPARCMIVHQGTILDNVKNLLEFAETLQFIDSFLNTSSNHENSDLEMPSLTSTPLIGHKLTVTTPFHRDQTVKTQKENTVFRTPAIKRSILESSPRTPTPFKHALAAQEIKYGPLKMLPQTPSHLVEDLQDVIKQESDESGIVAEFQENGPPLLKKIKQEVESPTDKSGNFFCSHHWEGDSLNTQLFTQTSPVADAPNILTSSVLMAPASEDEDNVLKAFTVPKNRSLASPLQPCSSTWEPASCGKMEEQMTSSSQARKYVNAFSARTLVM
# Summary of the method: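 HepG2 cells were transiently transfected with cis-regulated multiple reporter transcription units reflecting endogenous Myb activity, then exposed to compound for 24 hours. Reporter mRNA was measured by RT-PCR with capillary electrophoresis; bidirectional fitting versus DMSO baseline.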
# [2] = molecular target: Nuclear respiratory factor 1 (Homo sapiens) (UniProt Q16656); assay: ATG_NRF1_CIS: Attagene CIS-FACTORIAL HepG2 Assay for human Nuclear Respiratory Factor 1 (NRF1) Orphan Gene (AID 2282987); conditions: HepG2 NRF1 cis-element reporter, Attagene multiplex; actives raise or lower the signal
# Chain of Nuclear respiratory factor 1 (Homo sapiens) (Q16656 whole entry, looked up): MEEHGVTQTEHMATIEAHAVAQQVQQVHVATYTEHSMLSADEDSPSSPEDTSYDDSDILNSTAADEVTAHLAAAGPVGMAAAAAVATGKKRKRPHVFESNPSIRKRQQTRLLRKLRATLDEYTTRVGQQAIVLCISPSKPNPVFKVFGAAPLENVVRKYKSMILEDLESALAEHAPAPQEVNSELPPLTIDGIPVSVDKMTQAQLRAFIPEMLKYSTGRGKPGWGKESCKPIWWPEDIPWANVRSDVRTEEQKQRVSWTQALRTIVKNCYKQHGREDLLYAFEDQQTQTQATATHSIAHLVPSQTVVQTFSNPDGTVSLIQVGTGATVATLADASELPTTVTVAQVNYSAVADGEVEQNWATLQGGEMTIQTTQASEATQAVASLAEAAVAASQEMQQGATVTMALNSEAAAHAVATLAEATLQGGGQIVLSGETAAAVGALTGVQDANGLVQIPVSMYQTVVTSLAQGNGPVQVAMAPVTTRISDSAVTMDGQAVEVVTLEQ
# Summary of the method: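 HepG2 cells transiently transfected with multiple reporter transcription units under cis-regulatory promoter control, so endogenous transcription-factor activity is read. After 24 h compound exposure, reporter mRNA quantified by RT-PCR, fluorescent labelling, HpaI digestion and capillary electrophoresis; bidirectional fitting versus DMSO.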
# [3] = ATG_NFI_CIS: Attagene CIS-FACTORIAL HepG2 Assay for human Nuclear Factor I (NFI) (AID 2282989); conditions: HepG2 cis-regulatory reporter, NFI response element transcription; actives raise or lower the signal
# Summary of the method: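 Reporter transcription driven by endogenous transcription factors in HepG2 cells; 24 h treatment. Quantitation by labelled RT-PCR fragments on capillary electrophoresis, gain- or loss-of-signal relative to DMSO.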
# [4] = molecular target: Myc proto-oncogene protein (Homo sapiens) (UniProt P01106); assay: ATG_Myc_CIS: Attagene CIS-FACTORIAL HepG2 Assay for human Myelocytomatosis (Myc) Proto-Oncogene Transcription Factor (AID 2282990); conditions: HepG2, Attagene cis-reporter transcription factor activity; actives raise or lower the signal
# Chain of Myc proto-oncogene protein (Homo sapiens) (P01106 whole entry, looked up): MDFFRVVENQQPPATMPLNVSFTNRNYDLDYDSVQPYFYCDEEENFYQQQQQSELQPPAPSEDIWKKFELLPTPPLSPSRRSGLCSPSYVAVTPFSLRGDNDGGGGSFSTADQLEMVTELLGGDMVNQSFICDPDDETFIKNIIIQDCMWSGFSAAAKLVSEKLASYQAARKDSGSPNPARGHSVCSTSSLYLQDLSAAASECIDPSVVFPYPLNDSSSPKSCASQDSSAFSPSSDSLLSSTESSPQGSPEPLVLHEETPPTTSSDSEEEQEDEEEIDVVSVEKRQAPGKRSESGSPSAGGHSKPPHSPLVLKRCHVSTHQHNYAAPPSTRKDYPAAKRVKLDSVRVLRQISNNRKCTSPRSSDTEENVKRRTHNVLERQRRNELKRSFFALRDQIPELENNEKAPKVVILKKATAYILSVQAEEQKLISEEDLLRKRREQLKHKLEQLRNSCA
# Summary of the method: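 Cells of the HepG2 human liver line bear multiple cis-driven reporter transcription units. Reporter mRNA after 24 h exposure is reverse-transcribed, amplified, labelled and resolved by capillary electrophoresis, with gain- or loss-of-signal fitting relative to DMSO.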
# [5] = ATG_NRF2_ARE_CIS: Attagene CIS-FACTORIAL HepG2 Assay for human Nuclear Factor Erythroid 2 Related Factor 2 (NFR2) response to Antioxidant Response Elements (ARE) (AID 2282992); conditions: HepG2 Attagene ARE/NRF2 reporter, transcription factor activity; actives raise or lower the signal
# Summary of the method: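 Using transiently transfected HepG2 cells exposed for 24 h, reporter mRNA levels were determined by RT-PCR with fluorescent primer extension and capillary electrophoresis, analysed for gain or loss of signal against DMSO.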
# [6] = ATG_Oct_MLP_CIS: Attagene CIS-FACTORIAL HepG2 Assay for human Octamer-Binding Transcription Factor (Oct) (AID 2282993); conditions: HepG2 Attagene cis-factorial Oct reporter, mRNA; actives raise or lower the signal
# Summary of the method: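 Transfected HepG2 cells, 24 h treatment. Reporter mRNA quantified by RT-PCR–capillary electrophoresis; bidirectional fitting against DMSO.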
# [7] = molecular target: Cellular tumor antigen p53 (Homo sapiens) (UniProt P04637); assay: ATG_p53_CIS: Attagene CIS-FACTORIAL HepG2 Assay for human p53 Transcription Factor (AID 2282994); conditions: HepG2 p53 cis-element reporter, Attagene mRNA; actives raise or lower the signal
# Chain of Cellular tumor antigen p53 (Homo sapiens) (P04637 whole entry, looked up, the tested form may be a part): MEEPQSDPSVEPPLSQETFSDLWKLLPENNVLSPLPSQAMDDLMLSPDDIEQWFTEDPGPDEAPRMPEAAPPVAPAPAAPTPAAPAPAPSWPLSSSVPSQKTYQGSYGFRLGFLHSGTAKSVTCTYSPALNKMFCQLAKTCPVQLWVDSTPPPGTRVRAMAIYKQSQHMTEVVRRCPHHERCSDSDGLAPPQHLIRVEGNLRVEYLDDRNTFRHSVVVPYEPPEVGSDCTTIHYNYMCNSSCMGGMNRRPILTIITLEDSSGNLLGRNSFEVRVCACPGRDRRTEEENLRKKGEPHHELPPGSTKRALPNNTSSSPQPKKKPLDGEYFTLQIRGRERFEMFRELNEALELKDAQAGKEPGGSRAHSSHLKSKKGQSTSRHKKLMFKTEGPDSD
# Summary of the method: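 In HepG2 cells, reporter transcription units under cis-regulatory promoters were transiently introduced. Following 24 h treatment, RNA was processed to labelled, digested cDNA fragments read by capillary electrophoresis; fitting was bidirectional versus DMSO.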
# [8] = BSK_3C_TissueFactor: BioMAP Diversity Plus: 3C Assay for Tissue Factor Biomarker Activity (AID 2282997); conditions: BioMAP 3C HUVEC, tissue factor biomarker readout; actives raise or lower the signal
# Summary of the method: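 Readout: Tissue Factor ELISA. Cells: human primary umbilical vein endothelium. Time: 24 h after dosing. Analysis: bidirectional fit, DMSO baseline.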
# [9] = BSK_3C_uPAR: BioMAP Diversity Plus: 3C Assay for Urokinase-type plasminogen activator receptor (uPAR) Biomarker Activity (AID 2282998); conditions: BioMAP 3C HUVEC, uPAR biomarker ELISA; actives raise or lower the signal
# Summary of the method: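 Readout: ELISA for surface uPAR. System: human umbilical vein endothelial primary cells, 24 h after chemical exposure. Analysis: bidirectional fit, DMSO baseline.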
# [10] = BSK_3C_VCAM1: BioMAP Diversity Plus: 3C Assay for Vascular cell adhesion molecule 1 (VCAM1) Biomarker Activity (AID 2282999); conditions: BioMAP 3C HUVEC, VCAM1 ELISA, cytokine-stimulated; actives raise or lower the signal
# Summary of the method: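 Activity fitted in both directions relative to DMSO, with ELISA measurement of the surface marker on primary HUVEC (3C) at 24 h post-treatment; parallel SRB staining (0.1% SRB, TCA-fixed, 560 nm) flagged overt cytotoxicity.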
# [11] = BSK_4H_Eotaxin3: BioMAP Diversity Plus: 4H Assay for Eotaxin 3 Biomarker Activity (AID 2283000); conditions: primary human endothelial cells (HUVEC); actives raise or lower the signal;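 on outcome: CCL26 protein level quantified by ELISA in parallel with SRB cytotoxicity check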
# Summary of the method: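 HUVEC, 24 h post-dose, ELISA for Eotaxin-3/CCL26. Gain or loss of signal fitted bidirectionally vs DMSO baseline.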
# [12] = molecular target: human Peroxisome Proliferator-activated Receptor delta (PPARd), PPARD (gene 5467) (UniProt Q03181); assay: ATG_PPARd_TRANS: Attagene TRANS-FACTORIAL HepG2 Assay for human Peroxisome Proliferator-activated Receptor delta (PPARd) (AID 2283002; active means hit-call score of the fitted dose curve at least 0.9, where 1 is the maximum)
# Chain of human Peroxisome Proliferator-activated Receptor delta (PPARd), PPARD (gene 5467) (Q03181 whole entry, looked up): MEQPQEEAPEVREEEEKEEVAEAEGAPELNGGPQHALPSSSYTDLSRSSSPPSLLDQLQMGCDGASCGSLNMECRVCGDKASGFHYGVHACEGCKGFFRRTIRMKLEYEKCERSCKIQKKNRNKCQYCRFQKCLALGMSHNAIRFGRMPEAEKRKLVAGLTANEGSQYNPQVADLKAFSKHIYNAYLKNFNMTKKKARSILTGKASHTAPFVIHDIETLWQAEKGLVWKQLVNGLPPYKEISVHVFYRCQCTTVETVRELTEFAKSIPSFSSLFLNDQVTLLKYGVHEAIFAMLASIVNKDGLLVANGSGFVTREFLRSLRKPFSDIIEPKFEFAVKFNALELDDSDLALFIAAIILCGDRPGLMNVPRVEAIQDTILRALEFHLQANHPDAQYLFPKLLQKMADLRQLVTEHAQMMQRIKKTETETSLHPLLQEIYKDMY
# Summary of the method: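 Cell-based TRANS reporter: HepG2, transient MRTU transfection, 24 h exposure. Readout = reporter mRNA (RT-PCR/CE, 6-FAM). Gain-of-signal fit vs DMSO control.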
# [13] = read-out: Intercellular Adhesion Molecule 1 (ICAM1), ICAM1 (gene 3383); assay: BSK_3C_ICAM1: BioMAP Diversity Plus: 3C Assay for Intercellular Adhesion Molecule 1 (ICAM1) Biomarker Activity (AID 2283003); conditions: primary human endothelial cells (HUVEC); actives raise or lower the signal
# Summary of the method: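 Using DMSO as baseline, bidirectional curve fitting was applied to ICAM-1 ELISA signals from HUVEC in the 3C system, measured 24 h after compound addition.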
# [14] = molecular target: human Retinoic Acid Receptor beta (RARb), RARB (gene 5915) (UniProt P10826); assay: ATG_RARb_TRANS: Attagene TRANS-FACTORIAL HepG2 Assay for human Retinoic Acid Receptor beta (AID 2283004; active means hit-call score of the fitted dose curve at least 0.9, where 1 is the maximum)
# Chain of human Retinoic Acid Receptor beta (RARb), RARB (gene 5915) (P10826 whole entry, looked up, the tested form may be a part): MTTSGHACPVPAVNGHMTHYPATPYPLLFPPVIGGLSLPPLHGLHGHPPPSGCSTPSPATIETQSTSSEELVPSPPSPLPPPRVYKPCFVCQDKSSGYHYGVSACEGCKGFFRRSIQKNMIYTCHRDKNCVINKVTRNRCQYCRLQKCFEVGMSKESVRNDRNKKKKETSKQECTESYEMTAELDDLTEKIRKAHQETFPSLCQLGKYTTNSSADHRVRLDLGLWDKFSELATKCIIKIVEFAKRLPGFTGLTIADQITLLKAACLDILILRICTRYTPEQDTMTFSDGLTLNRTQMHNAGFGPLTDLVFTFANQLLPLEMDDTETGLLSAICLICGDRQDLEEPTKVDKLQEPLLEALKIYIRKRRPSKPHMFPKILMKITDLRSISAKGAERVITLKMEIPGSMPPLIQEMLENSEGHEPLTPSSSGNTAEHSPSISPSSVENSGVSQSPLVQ
# Summary of the method: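 HepG2 cells transiently transfected with multiplexed GAL4-UAS reporter units expressing chimeric NR–Gal4 fusions; 24 h compound exposure. Reporter mRNA quantified by RT-PCR, 6-FAM labelling, HpaI digestion and capillary electrophoresis; gain-of-signal fitted against DMSO baseline.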
# [15] = molecular target: Retinoic acid receptor alpha (Homo sapiens) (UniProt P10276); assay: ATG_RARa_TRANS: Attagene TRANS-FACTORIAL HepG2 Assay for human Retinoic Acid Receptor alpha (RARa) (AID 2283005; active means hit-call score of the fitted dose curve at least 0.9, where 1 is the maximum;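 on AC50: potency for increased reporter signal meaning RARa activation over DMSO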)
# Summary of the method: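 Reporter transcripts, measured by RT-PCR with fluorescent labeling and capillary electrophoresis after 24 h dosing, reflect activity of an exogenous human RARa–GAL4 fusion in transiently transfected HepG2. Fitted for increase relative to DMSO.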
# [16] = molecular target: Peroxisome proliferator-activated receptor gamma (Homo sapiens) (UniProt P37231); assay: ATG_PPARg_TRANS: Attagene TRANS-FACTORIAL HepG2 Assay for human Peroxisome Proliferator-activated Receptor-gamma (PPARg) (AID 2283007; active means hit-call score of the fitted dose curve at least 0.9, where 1 is the maximum)
# Chain of Peroxisome proliferator-activated receptor gamma (Homo sapiens) (P37231 whole entry, looked up, the tested form may be a part): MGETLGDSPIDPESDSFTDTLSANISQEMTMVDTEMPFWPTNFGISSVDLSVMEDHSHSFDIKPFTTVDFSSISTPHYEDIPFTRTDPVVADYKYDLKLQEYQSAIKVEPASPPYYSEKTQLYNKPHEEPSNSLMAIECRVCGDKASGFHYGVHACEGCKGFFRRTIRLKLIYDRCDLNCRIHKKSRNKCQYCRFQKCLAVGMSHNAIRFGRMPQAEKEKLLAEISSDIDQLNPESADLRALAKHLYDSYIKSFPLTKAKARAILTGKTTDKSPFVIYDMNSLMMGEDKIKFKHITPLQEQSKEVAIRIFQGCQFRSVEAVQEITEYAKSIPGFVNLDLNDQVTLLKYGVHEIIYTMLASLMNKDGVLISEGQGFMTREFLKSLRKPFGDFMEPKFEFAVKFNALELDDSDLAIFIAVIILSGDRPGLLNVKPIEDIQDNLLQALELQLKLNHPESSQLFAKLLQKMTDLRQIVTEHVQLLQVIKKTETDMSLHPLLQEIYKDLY
# Summary of the method: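 HepG2 cells transiently transfected with multiplexed GAL4-UAS reporter units and exogenous chimeric NR-Gal4 proteins; reporter mRNA quantified after 24 h compound exposure by RT-PCR, fluorescent labelling, HpaI digestion and capillary electrophoresis; gain-of-signal fitted versus DMSO baseline.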
# [17] = molecular target: Nuclear receptor subfamily 1 group I member 2 (Homo sapiens) (UniProt O75469); assay: ATG_PXR_TRANS: Attagene TRANS-FACTORIAL HepG2 Assay for human Pregnane X Receptor (PXR) (AID 2283008; active means hit-call score of the fitted dose curve at least 0.9, where 1 is the maximum)
# Chain of Nuclear receptor subfamily 1 group I member 2 (Homo sapiens) (O75469 whole entry, looked up, the tested form may be a part): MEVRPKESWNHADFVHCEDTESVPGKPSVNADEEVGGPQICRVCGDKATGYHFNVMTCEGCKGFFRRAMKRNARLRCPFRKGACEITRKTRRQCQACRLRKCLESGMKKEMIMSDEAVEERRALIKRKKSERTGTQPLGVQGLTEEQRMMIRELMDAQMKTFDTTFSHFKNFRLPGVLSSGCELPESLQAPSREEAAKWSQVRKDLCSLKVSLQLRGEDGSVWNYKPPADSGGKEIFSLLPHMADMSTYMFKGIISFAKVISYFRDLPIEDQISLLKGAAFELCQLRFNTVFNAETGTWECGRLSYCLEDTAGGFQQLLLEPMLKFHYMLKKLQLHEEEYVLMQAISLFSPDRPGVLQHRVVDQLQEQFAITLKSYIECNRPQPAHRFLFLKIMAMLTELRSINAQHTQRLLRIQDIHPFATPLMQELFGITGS
# Summary of the method: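 Multiplexed TRANS reporter panel in HepG2; this component tracks PXR-Gal4-driven reporter mRNA after 24 h dosing, measured by RT-PCR with capillary electrophoresis fluorescence, fitted against DMSO.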
# [18] = molecular target: human Peroxisome Proliferator-activated Receptor alpha (PPARa), PPARA (gene 5465) (UniProt Q07869); assay: ATG_PPARa_TRANS: Attagene TRANS-FACTORIAL HepG2 Assay for human Peroxisome Proliferator-activated Receptor alpha (PPARa) (AID 2283001; active means hit-call score of the fitted dose curve at least 0.9, where 1 is the maximum;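 on AC50: potency for gain of reporter signal over DMSO so agonist or activator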)
# Chain of human Peroxisome Proliferator-activated Receptor alpha (PPARa), PPARA (gene 5465) (Q07869 whole entry, looked up, the tested form may be a part): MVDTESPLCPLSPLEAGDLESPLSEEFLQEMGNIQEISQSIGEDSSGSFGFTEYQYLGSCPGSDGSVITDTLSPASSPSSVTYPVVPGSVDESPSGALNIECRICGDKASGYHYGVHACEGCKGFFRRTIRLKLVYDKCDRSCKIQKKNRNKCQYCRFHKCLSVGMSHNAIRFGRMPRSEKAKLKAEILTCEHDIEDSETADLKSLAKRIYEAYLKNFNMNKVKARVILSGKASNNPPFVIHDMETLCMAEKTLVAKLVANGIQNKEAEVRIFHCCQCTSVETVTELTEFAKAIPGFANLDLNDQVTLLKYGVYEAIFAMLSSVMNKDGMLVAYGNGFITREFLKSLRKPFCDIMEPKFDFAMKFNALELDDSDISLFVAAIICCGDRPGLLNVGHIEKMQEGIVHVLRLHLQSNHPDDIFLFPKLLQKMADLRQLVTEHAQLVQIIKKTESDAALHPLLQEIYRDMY
# Summary of the method: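 Transfected HepG2 cells treated with test chemical for 24 h. RNA isolated, reverse-transcribed with oligo(dT), PCR-amplified, FAM-labelled and HpaI-digested. Fragments sized by capillary electrophoresis; gain-of-signal fit relative to DMSO.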
# [19] = molecular target: human Retinoic Acid Receptor gamma (RARg), RARG (gene 5916) (UniProt P13631); assay: ATG_RARg_TRANS: Attagene TRANS-FACTORIAL HepG2 Assay for human Retinoic Acid Receptor gamma (RARg) (AID 2283009; active means hit-call score of the fitted dose curve at least 0.9, where 1 is the maximum;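 on AC50: AC50 is for reporter induction above DMSO meaning RARg activation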)
# Chain of human Retinoic Acid Receptor gamma (RARg), RARG (gene 5916) (P13631 whole entry, looked up, the tested form may be a part): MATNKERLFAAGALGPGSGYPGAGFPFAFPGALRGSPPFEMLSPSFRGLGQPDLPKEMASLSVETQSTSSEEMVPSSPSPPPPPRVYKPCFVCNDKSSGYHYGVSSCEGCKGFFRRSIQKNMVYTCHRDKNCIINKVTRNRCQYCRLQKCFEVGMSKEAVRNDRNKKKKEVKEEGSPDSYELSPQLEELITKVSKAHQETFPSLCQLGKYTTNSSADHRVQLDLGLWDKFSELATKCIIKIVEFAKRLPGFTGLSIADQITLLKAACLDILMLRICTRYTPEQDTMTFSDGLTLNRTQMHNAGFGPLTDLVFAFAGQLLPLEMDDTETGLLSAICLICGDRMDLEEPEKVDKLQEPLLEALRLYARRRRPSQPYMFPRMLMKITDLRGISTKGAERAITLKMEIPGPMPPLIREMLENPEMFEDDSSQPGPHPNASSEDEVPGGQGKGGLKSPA
# Summary of the method: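 Gain-of-signal relative to DMSO is reported from fluorescent capillary electrophoresis of RT-PCR reporter products. These came from HepG2 cells expressing transfected RARg-GAL4 chimeras with UAS reporters, harvested 24 h after dosing.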
# [20] = BSK_3C_Proliferation: Cell Proliferation Assessment in the BioMAP Diversity Plus: 3C Assay (AID 2283006); conditions: primary human endothelial cells (HUVEC);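 further: potency may reflect either rise or fall in cell number versus DMSO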
# Summary of the method: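 Measured here: sulforhodamine B (0.1%) staining of TCA-fixed sub-confluent umbilical vein endothelial cultures 48 h post-dosing, absorbance 560 nm. DMSO served as negative control and baseline; both signal gain and loss were modelled.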
compound,measurement,setting,value
COC(=O)C=C(C)OP(=O)(OC)OC,outcome,[1],inactive
same,outcome,[2],inactive
same,outcome,[3],inactive
same,outcome,[4],inactive
same,AC50,[5],50 µM (active)
same,outcome,[6],inactive
same,outcome,[7],inactive
same,outcome,[8],inactive
same,outcome,[9],inactive
same,outcome,[10],inactive
same,outcome,[11],inactive
same,outcome,[12],inactive
same,outcome,[13],inactive
same,outcome,[14],inactive
same,outcome,[15],inactive
same,outcome,[16],inactive
same,outcome,[17],inactive
COc1nc(C)nc(NC(=O)NS(=O)(=O)c2ccccc2CCC(F)(F)F)n1,outcome,[1],inactive
same,outcome,[2],inactive
same,outcome,[4],inactive
same,AC50,[5],16.7 µM (active) and 31.3 µM (active)
same,outcome,[5],inactive
same,outcome,[6],inactive
same,outcome,[7],inactive
same,outcome,[8],inactive
same,outcome,[9],inactive
same,outcome,[10],inactive
same,outcome,[11],inactive
same,outcome,[18],inactive
same,outcome,[12],inactive
same,outcome,[13],inactive
same,outcome,[14],inactive
same,outcome,[15],inactive
same,outcome,[16],inactive
same,outcome,[17],inactive
same,outcome,[19],inactive
Fc1ccc(Oc2ccnc3cc(Cl)cc(Cl)c23)cc1,outcome,[1],inactive
same,outcome,[2],inactive
same,outcome,[4],inactive
same,AC50,[5],3.83 µM (active)
same,outcome,[6],inactive
same,outcome,[7],inactive
same,AC50,[8],34.7 µM (active)
same,AC50,[9],31.2 µM (active)
same,AC50,[10],31.4 µM (active)
same,AC50,[11],28.8 µM (active)
same,outcome,[18],inactive
same,outcome,[12],inactive
same,AC50,[13],29.9 µM (active)
same,outcome,[14],inactive
same,outcome,[15],inactive
same,AC50,[20],24.4 µM (active)
same,outcome,[16],inactive
same,outcome,[17],inactive
same,outcome,[19],inactive
CCOP(=S)(OCC)SCn1c(=O)oc2cc(Cl)ccc21,outcome,[1],inactive
same,outcome,[2],inactive
same,outcome,[3],inactive
same,outcome,[4],inactive
same,AC50,[5],16 µM (active)
same,AC50,[6],14.1 µM (active)
same,outcome,[7],inactive
same,outcome,[8],inactive
same,outcome,[9],inactive
same,outcome,[10],inactive
same,outcome,[11],inactive
same,outcome,[18],inactive
same,outcome,[13],inactive
same,outcome,[14],inactive
same,AC50,[15],12.9 µM (active)
same,AC50,[16],50 µM (active)
same,AC50,[17],13.2 µM (active)
same,outcome,[19],inactive
C=CCC1=C(C)C(OC(=O)C2C(C=C(C)C)C2(C)C)CC1=O (stereo unspecified),outcome,[1],inactive
same,AC50,[2],136 µM (active) and 144 µM (active)
same,outcome,[2],inactive
same,outcome,[4],inactive
same,AC50,[6],47.5 µM (active) [middle of 5 runs]
same,outcome,[6],inactive
same,AC50,[7],170 µM (active) and 86.4 µM (active)
same,outcome,[7],inactive
same,AC50,[8],34 µM (active) [middle of 4 runs]
same,AC50,[9],35.3 µM (active) [middle of 4 runs]
same,AC50,[10],33.2 µM (active) and 31 µM (active) and 29.8 µM (active)
same,outcome,[10],inactive
same,AC50,[11],33.4 µM (active) and 38.4 µM (active) and 32.5 µM (active)
same,outcome,[11],inactive
same,AC50,[18],1.05 µM (active)
same,outcome,[18],inactive
same,outcome,[13],inactive
same,AC50,[15],789 nM (active) and 12.6 µM (active)
same,AC50,[20],33.4 µM (active) and 32.5 µM (active) and 31.5 µM (active)
same,AC50,[16],18.3 µM (active) [middle of 6 runs]
same,AC50,[19],1.75 µM (active)
same,outcome,[19],inactive
